Values joined by “and” are separate entries in the source; they are usually repeats but may differ in a detail not shown here. Equal entries are not always repeated. A number with no mark means an inactive call. Where a call stands in place of a potency, no number is given. Active and inactive are the calls of the source. Unless noted, calls follow the shape of the dose curve; as a rule, active = well fitted curve in the direction sought with a large enough effect in the repeat runs; inconclusive = weak or mixed curves; inactive = no such curve, though single readings can be large; an effect the other way counts as inactive or inconclusive.
How the values were obtained:
[1] = qHTS assay to identify small molecule antagonists of the thyroid receptor (TR) signaling pathway - cell viability counter screen (AID 743064); also: nearly all actives have a fitted effect of over 50% in size; also: potency is read from the fitted curve at half-maximal effect
Method in brief: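 GH3.TRE-Luc cells, 4 h pre-plating; cpd + T3 1 nM final; 37 °C 23.5 h; CellTiter-Fluor 30 min; fluorescence read.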

[2] = qHTS assay to identify small molecule antagonists of the thyroid receptor (TR) signaling pathway (AID 743065); also: nearly all actives have a fitted effect of over 55% in size; also: potency is read from the fitted curve at half-maximal effect
Method in brief: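 Antagonism measured as loss of luciferase signal in GH3 cells stably carrying a TRE-luciferase reporter, co-treated with compound and T3 (1 nM final) for 23.5 h at 37 C. Viability was read in the same well by CellTiter-Fluor.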

[3] = system: thyroid hormone receptor (rat, GH3 cells); experiment: qHTS assay to identify small molecule agonists of the thyroid receptor (TR) signaling pathway (AID 743066; calls by dose curve)
[4] = qHTS assay to identify small molecule antagonists of the estrogen receptor alpha (ER-alpha) signaling pathway - cell viability counter screen (AID 743074; calls by dose curve;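 also: HEK293 cells carrying ER-alpha-UAS-bla reporter stimulated with 17beta-estradiol; nearly all actives have a fitted effect of over 45% in size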)
[5] = biological target: Estrogen receptor (Homo sapiens) (UniProt P03372); experiment: qHTS assay to identify small molecule agonists of the estrogen receptor alpha (ER-alpha) signaling pathway (AID 743075; calls by dose curve;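 also: HEK293 GripTite cells with ER-alpha and UAS-driven beta-lactamase reporter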; also: potency is read from the fitted curve at half-maximal effect)
[6] = qHTS assay to identify small molecule antagonists of the estrogen receptor alpha (ER-alpha) signaling pathway using the BG1 cell line (AID 743080; calls by dose curve;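 also: BG1 cells stimulated with 17beta-estradiol alongside compound; nearly all actives have a fitted effect of over 25% in size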; also: potency is read from the fitted curve at half-maximal effect)
Method in brief: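 Endogenous full-length ER-alpha in BG1-Luc-4E2 cells drives a stably integrated 4×ERE luciferase gene; compounds were tested against 17beta-estradiol over 21.5 h, with luminescence and multiplexed viability fluorescence recorded.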

[7] = qHTS assay to identify small molecule antagonists of the estrogen receptor alpha (ER-alpha) signaling pathway using the BG1 cell line - cell viability counter screen (AID 743081);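 also: compound given together with 17beta-estradiol as the ER stimulus; nearly all actives have a fitted effect of over 45% in size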
[8] = biological target: Aryl hydrocarbon receptor (Homo sapiens) (UniProt P35869); experiment: qHTS assay to identify small molecule that activate the aryl hydrocarbon receptor (AhR) signaling pathway (AID 743085); also: nearly all actives have a fitted effect of over 15% in size; also: potency is read from the fitted curve at half-maximal effect;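 as to activation: HG2L7.5c1 human HepG2 liver cells with stably integrated DRE-driven firefly reporter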
Method in brief: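 Luminescence read-out: ONE-Glo reagent, 30 min at room temperature, in HG2L7.5c1 HepG2 reporter cells treated 24 h at 37C. Viability was measured beforehand by CellTiter-Fluor fluorescence after 30 min at 37C.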

[9] = qHTS assay to identify small molecule that activate the aryl hydrocarbon receptor (AhR) signaling pathway - cell viability counter screen (AID 743086);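 also: HepG2 liver cells carrying the AhR DRE luciferase reporter; nearly all actives have a fitted effect of over 45% in size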
Method in brief: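 Cytotoxicity counter screen: CellTiter-Fluor signal (30 min, 37 C) in 4000 HepG2 cells/well carrying the DRE-luciferase reporter, following 24 h compound exposure at 37 C.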

[10] = qHTS assay for small molecule activators of the heat shock response signaling pathway (AID 743210; active = well fitted activation curve with a large enough effect in the signal ratio in the repeat runs, with a control signal flat, not every such curve was filed as active; inconclusive = weak or mixed curves; the % refers to the signal ratio)
Method in brief: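 Compound exposure lasted 5 h at 37 C in HeLa cells carrying a heat-shock-element-driven beta-lactamase reporter. Read-out: fluorescence intensity after 2.5 h room-temperature loading with LiveBLAzer B/G FRET substrate.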

[11] = biological target: Estrogen receptor (Homo sapiens) (UniProt P03372); experiment: qHTS assay to identify small molecule antagonists of the estrogen receptor alpha (ER-alpha) signaling pathway (AID 743069; active = well fitted curve in the direction sought with a large enough effect in the signal ratio in the repeat runs, not every such curve was filed as active; inconclusive = weak or mixed curves, or effect the other way; inactive = no such curve, though single readings can be large or run the other way; the % refers to the signal ratio)
Method in brief: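 Antagonist mode: compounds in DMSO were co-added with 17beta-estradiol to ER-alpha-bla HEK293 cells (2% charcoal-stripped serum) and left 18 h at 37C. Reporter inhibition was measured as FRET fluorescence after 2 h LiveBLAzer substrate at room temperature.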

[12] = biological target: Aromatase (Homo sapiens) (UniProt P11511); experiment: qHTS assay to identify aromatase inhibitors (AID 743083); also: nearly all actives have a fitted effect of over 55% in size
[13] = qHTS assay to identify aromatase inhibitors - cell viability counter screen (AID 743084);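 also: cells stimulated with testosterone during compound exposure; nearly all actives have a fitted effect of over 55% in size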
[14] = biological target: Peroxisome proliferator-activated receptor gamma (Homo sapiens) (UniProt P37231); experiment: qHTS assay to identify small molecule agonists of the peroxisome proliferator-activated receptor gamma (PPARg) signaling pathway (AID 743094; active = well fitted activation curve with a large enough effect in the signal ratio in the repeat runs, not every such curve was filed as active; inconclusive = weak or mixed curves, or effect the other way; inactive = no such curve, though single readings can be large or run the other way; the % refers to the signal ratio)
Method in brief: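 Agonism was assessed in a beta-lactamase reporter system, HEK293H cells with a stably integrated UAS-bla construct under PPARg control; the 17 h treatment at 37C preceded a 1 h room-temperature FRET substrate read.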

[15] = qHTS assay to identify small molecule antagonists of the peroxisome proliferator-activated receptor gamma (PPARg) signaling pathway - cell viability counter screen (AID 743194); also: nearly all actives have a fitted effect of over 55% in size
Method in brief: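 Viability was measured as CellTiter-Glo luminescence in GeneBLAzer PPARg UAS-bla HEK293H cells. These cells had been exposed 17 h at 37 C to compounds together with rosiglitazone at 50 nM final, with the beta-lactamase readout taken in the same wells.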

[16] = qHTS assay for small molecule agonists of the antioxidant response element (ARE) signaling pathway (AID 743202; active = well fitted activation curve with a large enough effect in the signal ratio in the repeat runs, not every such curve was filed as active; inconclusive = weak or mixed curves, or effect the other way; inactive = no such curve, though single readings can be large or run the other way; the % refers to the signal ratio; also: potency is read from the fitted curve at half-maximal effect)
Method in brief: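 After 16 hours of compound treatment at 37 C, HepG2 cells with a stably integrated ARE-driven beta-lactamase reporter were loaded 2 hours at room temperature with LiveBLAzer B/G FRET substrate and fluorescence intensity measured.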

[17] = qHTS assay for small molecule agonists of the antioxidant response element (ARE) signaling pathway - cell viability counter screen (AID 743203; calls by dose curve; also: nearly all actives have a fitted effect of over 55% in size)
Method in brief: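 ATP content via CellTiter-Glo luminescence served as the viability measure. Cells: ARE-bla HepG2, 2,000 per well. Exposure: 16 hrs, 37C/5% CO2.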

[18] = biological target: Estrogen receptor (Homo sapiens) (UniProt P03372); experiment: qHTS assay to identify small molecule agonists of the estrogen receptor alpha (ER-alpha) signaling pathway using the BG1 cell line (AID 743079); conditions: BG1Luc4E2 cells, ERE-luciferase agonist, 22 h; activation: at 70.3 µM (top of the series); also: nearly all actives have a fitted effect of over 20% in size; also: potency is read from the fitted curve at half-maximal effect
[19] = biological target: Peroxisome proliferator-activated receptor gamma (Homo sapiens) (UniProt P37231); experiment: qHTS assay to identify small molecule antagonists of the peroxisome proliferator-activated receptor gamma (PPARg) signaling pathway (AID 743191; calls by dose curve; also: nearly all actives have a fitted effect of over 30% in size; also: potency is read from the fitted curve at half-maximal effect)
Method in brief: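 Beta-lactamase reporter under UAS control in HEK293H PPARg-bla cells; compound treatment 17 h at 37C. Read-out: fluorescence intensity after 1 h room-temperature incubation with LiveBLAzer B/G FRET substrate.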

[20] = qHTS assay for small molecule activators of the heat shock response signaling pathway - cell viability counter screen (AID 743209); also: nearly all actives have a fitted effect of over 50% in size
Method in brief: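 Compounds dissolved in DMSO were added to overnight-plated HSE-bla HeLa cells and left 5 h at 37 C. Cell viability was quantified by luminescence using CellTiter-Glo.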

Sequence of Estrogen receptor (Homo sapiens) (P03372 whole entry, looked up): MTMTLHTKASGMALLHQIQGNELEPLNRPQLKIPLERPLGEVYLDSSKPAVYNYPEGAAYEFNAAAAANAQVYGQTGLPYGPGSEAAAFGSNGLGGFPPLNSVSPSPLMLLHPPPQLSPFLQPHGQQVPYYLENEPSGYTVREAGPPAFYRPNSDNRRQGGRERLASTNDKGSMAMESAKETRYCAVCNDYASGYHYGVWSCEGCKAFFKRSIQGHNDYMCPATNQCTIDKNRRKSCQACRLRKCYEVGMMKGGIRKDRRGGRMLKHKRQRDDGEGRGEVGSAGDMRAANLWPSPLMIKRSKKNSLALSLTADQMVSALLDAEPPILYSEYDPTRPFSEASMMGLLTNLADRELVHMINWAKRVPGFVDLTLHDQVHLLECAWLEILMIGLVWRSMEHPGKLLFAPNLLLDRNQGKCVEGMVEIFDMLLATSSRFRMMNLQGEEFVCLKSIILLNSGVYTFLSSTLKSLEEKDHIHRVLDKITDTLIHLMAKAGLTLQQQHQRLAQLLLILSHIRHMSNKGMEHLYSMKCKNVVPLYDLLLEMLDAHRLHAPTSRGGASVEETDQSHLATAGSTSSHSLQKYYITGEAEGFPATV
Sequence of Aryl hydrocarbon receptor (Homo sapiens) (P35869 whole entry, looked up): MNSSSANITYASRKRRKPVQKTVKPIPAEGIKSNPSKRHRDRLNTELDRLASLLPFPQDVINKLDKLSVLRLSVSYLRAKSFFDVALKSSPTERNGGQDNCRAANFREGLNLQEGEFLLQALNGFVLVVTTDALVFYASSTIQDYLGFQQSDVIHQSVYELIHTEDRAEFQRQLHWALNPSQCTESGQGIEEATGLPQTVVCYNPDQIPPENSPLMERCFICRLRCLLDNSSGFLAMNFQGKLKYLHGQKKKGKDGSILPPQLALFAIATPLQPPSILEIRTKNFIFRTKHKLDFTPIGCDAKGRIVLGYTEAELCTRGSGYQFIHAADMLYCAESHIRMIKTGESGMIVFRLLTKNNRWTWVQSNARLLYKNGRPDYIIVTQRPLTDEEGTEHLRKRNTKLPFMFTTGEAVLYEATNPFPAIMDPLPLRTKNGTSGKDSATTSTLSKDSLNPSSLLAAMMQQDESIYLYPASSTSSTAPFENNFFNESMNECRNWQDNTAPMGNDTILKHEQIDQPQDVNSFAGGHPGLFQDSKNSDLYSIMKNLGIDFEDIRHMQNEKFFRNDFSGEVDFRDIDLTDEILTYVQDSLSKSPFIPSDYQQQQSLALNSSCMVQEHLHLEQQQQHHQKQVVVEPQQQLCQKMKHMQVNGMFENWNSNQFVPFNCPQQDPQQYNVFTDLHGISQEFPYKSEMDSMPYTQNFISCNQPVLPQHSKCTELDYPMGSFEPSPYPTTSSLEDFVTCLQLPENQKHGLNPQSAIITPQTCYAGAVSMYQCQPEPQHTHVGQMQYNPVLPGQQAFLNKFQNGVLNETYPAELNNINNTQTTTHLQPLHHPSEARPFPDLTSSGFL
Sequence of Aromatase (Homo sapiens) (P11511 whole entry, looked up): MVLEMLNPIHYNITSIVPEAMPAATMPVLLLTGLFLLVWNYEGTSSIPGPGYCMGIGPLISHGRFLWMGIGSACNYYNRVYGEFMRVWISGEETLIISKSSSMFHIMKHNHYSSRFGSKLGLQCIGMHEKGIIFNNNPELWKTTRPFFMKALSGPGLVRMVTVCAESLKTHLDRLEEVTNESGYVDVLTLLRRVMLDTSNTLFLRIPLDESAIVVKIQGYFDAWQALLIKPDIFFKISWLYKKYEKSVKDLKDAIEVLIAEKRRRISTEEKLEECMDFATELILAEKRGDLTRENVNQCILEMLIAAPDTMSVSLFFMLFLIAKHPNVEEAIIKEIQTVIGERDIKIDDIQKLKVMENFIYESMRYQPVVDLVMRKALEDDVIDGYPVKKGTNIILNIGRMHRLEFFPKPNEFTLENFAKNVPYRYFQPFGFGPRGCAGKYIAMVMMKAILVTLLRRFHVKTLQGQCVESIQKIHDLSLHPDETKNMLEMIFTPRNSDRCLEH
Sequence of Peroxisome proliferator-activated receptor gamma (Homo sapiens) (P37231 whole entry, looked up): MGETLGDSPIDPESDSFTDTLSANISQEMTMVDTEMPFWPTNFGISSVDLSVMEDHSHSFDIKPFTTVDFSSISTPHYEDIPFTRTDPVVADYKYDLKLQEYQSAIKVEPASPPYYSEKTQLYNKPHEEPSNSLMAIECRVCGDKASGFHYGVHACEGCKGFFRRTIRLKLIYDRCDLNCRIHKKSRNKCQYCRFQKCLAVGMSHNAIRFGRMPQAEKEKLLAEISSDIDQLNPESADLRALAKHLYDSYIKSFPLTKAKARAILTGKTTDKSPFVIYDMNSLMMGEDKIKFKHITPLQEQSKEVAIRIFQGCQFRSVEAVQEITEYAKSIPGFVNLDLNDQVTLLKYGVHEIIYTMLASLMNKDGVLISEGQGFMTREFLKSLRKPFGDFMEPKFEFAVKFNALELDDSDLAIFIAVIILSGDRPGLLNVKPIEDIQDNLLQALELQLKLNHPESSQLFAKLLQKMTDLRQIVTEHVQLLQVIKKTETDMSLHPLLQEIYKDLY

SMILES | Potency [1] | Potency [2] | outcome [3] | Potency [4] | Potency [5] | Potency [6] | Potency [7] | Potency [8] | Potency [9] | Potency [10] | Potency [11] | Potency [12] | Potency [13] | Potency [14] | Potency [15] | Potency [16] | Potency [17] | Potency [18] | Potency [19] | Potency [20]
O=C(CCCCCCC(=O)Nc1ccccc1)NO | 3.35 µM (active) and 2.11 µM (active) | 2.11 µM (active) and 2.66 µM (active) | inactive | inactive | inactive | 5.96 µM (active) and 4.22 µM (active) | inactive | inactive | inactive | inactive | – | – | – | – | – | – | – | – | – | –
COc1cc2[nH]c(=O)[nH]c(=O)c2cc1OC | inactive | inactive | inactive | inactive | inactive | inactive | inactive | – | inactive | inactive | inactive | inactive | inactive | inactive | inactive | inactive | inactive | – | – | –
Oc1ccc(Nc2ccccc2)cc1 | 54.5 µM (active) | 43.3 µM (active) | inactive | inactive | 55 µM [activator] (active) | – | inactive | – | inactive | inactive | – | inactive | inactive | – | – | 27.3 µM (active) | inactive | 30.6 µM (active) | 19.5 µM (active) | inactive
OC/C(Br)=C(\Br)CO | inactive | inactive | inactive | inactive | inactive | inactive | inactive | inactive | inactive | inactive | inactive | inactive | inactive | inactive | inactive | inactive | inactive | – | inactive | –
O=S1OCCO1 | inactive | inactive | inactive | inactive | inactive | – | inactive | inactive | inactive | inactive | inactive | inactive | inactive | inactive | inactive | inactive | inactive | inactive | inactive | inactive
Brc1cc(-c2ccc(Br)c(Br)c2Br)cc(Br)c1Br | inactive | 26.9 µM (active) | inactive | inactive | inactive | inactive | inactive | 8.5 µM (active) | inactive | inactive | – | inactive | inactive | – | inactive | – | inactive | inactive | – | inactive
CC1=C(C=O)C(C)(C)CCC1 | inactive | inactive | inactive | inactive | inactive | – | inactive | inactive | inactive | inactive | inactive | inactive | inactive | inactive | inactive | – | inactive | inactive | inactive | –
C=CCOC(=O)/C=C\C(=O)OCC=C | inactive | inactive | inactive | inactive | inactive | – | inactive | inactive | inactive | – | inactive | inactive | inactive | inactive | inactive | 27.8 µM (active) | inactive | inactive | – | –
CC(C)=CC=O | inactive | inactive | inactive | inactive | inactive | – | inactive | – | inactive | inactive | inactive | inactive | inactive | inactive | – | inactive | inactive | inactive | – | inactive
O=Cc1c(Cl)cccc1Cl | inactive | inactive | inactive | inactive | inactive | – | inactive | – | inactive | inactive | inactive | inactive | inactive | inactive | – | – | inactive | inactive | inactive | inactive
CC1(C)O[C@@H]2C[C@H]3[C@@H]4CCC5=CC(=O)C=C[C@]5(C)[C@H]4[C@@H](O)C[C@]3(C)[C@]2(C(=O)CO)O1 | inactive | inactive | inactive | inactive | inactive | – | inactive | inactive | inactive | inactive | inactive | inactive | inactive | – | inactive | inactive | inactive | 0.596 µM (active) | – | –
NC(=O)Nc1ccc(Cl)cc1 | inactive | inactive | inactive | – | inactive | inactive | inactive | inactive | inactive | inactive | inactive | inactive | inactive | inactive | – | inactive | inactive | inactive | inactive | inactive
CCN(CC)CCNC(=O)c1ccc(NC(C)=O)cc1 | inactive | inactive | inactive | inactive | inactive | – | inactive | – | inactive | inactive | inactive | inactive | inactive | inactive | inactive | inactive | inactive | inactive | inactive | –
CCCCCC=CCC=CCCCCCCCC(=O)OCC | inactive | inactive | inactive | inactive | inactive | – | inactive | inactive | inactive | – | inactive | inactive | inactive | inactive | inactive | – | inactive | inactive | 29.8 µM (active) | –
COC(OC)(C(=O)c1ccccc1)c1ccccc1 | inactive | inactive | inactive | inactive | 0.0123 µM [inconclusive] (active) | – | inactive | – | inactive | inactive | inactive | inactive | inactive | inactive | inactive | inactive | inactive | 4.32 µM (active) | inactive | inactive
CC(COc1ccc(C(C)(C)C)cc1)OS(=O)OCCCl (stereo not drawn) | inactive | inactive | inactive | inactive | inactive | – | inactive | inactive | inactive | inactive | inactive | inactive | inactive | inactive | inactive | inactive | inactive | inactive | inactive | inactive
